Experimental data published in ChEMBL document CHEMBL3988442, “University of Dundee, Small-Polar-MMV Screening Library” (2021).
For some assays here: Potency and affinity values are given separately.

Columns and labels:
Set-up in all cases: scale not given: direction of the effect not stated beside the values
[1] = target: Protein translocase subunit SecA (Escherichia coli (strain K12)) (UniProt P10408); assay: Assay to Identify E. coli SecA ATPase Inhibitors; type: functional; details: 30 µM
[2] = target: T1, Ubiquitin-activating enzyme e1, putative (Leishmania donovani (strain BPK282A1)) (UniProt E9BSI1); assay: Leishmania donovani Ubiquitin Activating Enzyme (LdE1); type: functional; details: 30 µM
T1 sequence (whole entry): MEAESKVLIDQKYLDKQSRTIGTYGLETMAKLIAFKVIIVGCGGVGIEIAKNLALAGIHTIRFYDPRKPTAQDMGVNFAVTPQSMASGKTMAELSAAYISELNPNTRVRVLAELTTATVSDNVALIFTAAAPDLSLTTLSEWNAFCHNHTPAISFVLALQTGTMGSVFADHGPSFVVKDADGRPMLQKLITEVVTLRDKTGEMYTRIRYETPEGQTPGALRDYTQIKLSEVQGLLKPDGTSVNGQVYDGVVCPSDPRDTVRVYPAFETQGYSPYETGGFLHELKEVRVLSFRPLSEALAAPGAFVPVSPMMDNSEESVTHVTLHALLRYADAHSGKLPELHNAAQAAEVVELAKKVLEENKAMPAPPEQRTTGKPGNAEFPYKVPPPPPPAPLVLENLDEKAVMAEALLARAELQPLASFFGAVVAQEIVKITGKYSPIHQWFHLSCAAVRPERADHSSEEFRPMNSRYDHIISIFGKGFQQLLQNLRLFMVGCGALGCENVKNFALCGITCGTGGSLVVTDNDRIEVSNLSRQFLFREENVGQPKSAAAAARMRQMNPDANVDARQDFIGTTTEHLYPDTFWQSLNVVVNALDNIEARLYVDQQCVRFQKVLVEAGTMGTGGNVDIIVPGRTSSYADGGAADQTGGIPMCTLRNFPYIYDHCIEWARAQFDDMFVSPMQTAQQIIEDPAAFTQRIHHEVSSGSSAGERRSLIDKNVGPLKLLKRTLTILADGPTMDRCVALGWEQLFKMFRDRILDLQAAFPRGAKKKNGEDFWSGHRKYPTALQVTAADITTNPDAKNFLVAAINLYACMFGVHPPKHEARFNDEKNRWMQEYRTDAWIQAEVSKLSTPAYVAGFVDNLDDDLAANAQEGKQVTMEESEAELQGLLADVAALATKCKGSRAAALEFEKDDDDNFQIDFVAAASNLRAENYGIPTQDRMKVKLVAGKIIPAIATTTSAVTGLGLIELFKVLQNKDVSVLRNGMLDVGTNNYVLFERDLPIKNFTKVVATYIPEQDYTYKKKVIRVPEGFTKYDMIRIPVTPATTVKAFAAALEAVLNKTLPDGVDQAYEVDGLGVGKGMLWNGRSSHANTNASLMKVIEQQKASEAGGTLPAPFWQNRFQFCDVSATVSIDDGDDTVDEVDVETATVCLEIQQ

[3] = target: AMP-activated protein kinase, AMPK (Homo sapiens) (UniProt P54646+O43741+P54619+Q9UGJ0+Q9Y478+Q13131+Q9UGI9); assay: AMP-dependent Kinase enzyme assay. An in vitro enzyme assay that detects ADP turnover that is directly proportional to AMPK activity. This uses naive AMPK that is activated during the assay with MK-8722; type: functional; details: 30 µM
[4] = target: Sialic acid-binding Ig-like lectin 9 (Homo sapiens) (UniProt Q9Y336); assay: Hs-Siglec9 ALPHAscreen SOP 20170721; details: 10 µM
[5] = system: Trypanosoma cruzi; assay: Trypanosoma cruzi phosphomannomutase and mannose-1-phosphate guanylyltransferase assay; type: functional; details: 10 µM
[6] = target: T2, Arginase-2, mitochondrial (Homo sapiens) (UniProt P78540); assay: in vitro enzyme assay to detect the production of urea directly proportional to the activity of Arginase II; type: functional; details: 33.3 µM; also: in the data most compounds retested in dose-response had high values
T2 sequence (whole entry): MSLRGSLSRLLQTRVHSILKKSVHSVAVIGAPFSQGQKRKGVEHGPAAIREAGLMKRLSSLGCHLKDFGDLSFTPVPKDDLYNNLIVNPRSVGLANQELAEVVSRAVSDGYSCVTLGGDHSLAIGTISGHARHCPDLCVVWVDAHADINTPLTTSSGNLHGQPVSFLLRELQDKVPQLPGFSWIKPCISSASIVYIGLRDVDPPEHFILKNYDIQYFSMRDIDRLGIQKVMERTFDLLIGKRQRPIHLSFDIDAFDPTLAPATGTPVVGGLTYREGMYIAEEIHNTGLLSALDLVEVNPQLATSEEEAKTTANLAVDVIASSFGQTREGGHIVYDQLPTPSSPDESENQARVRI

[7] = target: T3, Proteasome subunit beta (Trypanosoma cruzi) (UniProt O96673); assay: Trypanosoma cruzi proteasome chymotrypsin-like activity (TcProtChymo) assay.; also: in the data most compounds retested in dose-response had high values; type: functional; details: 9.37 µM
T3 sequence (whole entry): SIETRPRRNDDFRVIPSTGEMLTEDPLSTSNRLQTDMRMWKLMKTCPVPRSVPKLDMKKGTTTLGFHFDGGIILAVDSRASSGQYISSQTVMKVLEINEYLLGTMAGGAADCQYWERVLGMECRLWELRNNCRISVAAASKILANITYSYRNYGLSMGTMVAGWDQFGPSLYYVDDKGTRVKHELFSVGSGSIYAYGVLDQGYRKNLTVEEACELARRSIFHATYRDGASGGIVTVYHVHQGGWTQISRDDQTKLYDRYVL

[8] = species: Homo sapiens; assay: To identify inhibition of the IFN signalling (Jak-Stat) pathway via expression of an eGFP reporter gene under the control of an IFN-stimulated response element (ISRE) containing MxA promoter.; type: functional; details: 30 µM
[9] = target: T4, Tyrosyl-tRNA synthetase, putative (Trypanosoma cruzi (strain CL Brener)) (UniProt Q4DSP6); assay: Trypanosoma cruzi tyrosyl tRNA synthetase (TcYRS) _High Tyrosine SOP; type: functional; details: 30 µM; also: in the data most compounds retested in dose-response had high values
T4 sequence (whole entry): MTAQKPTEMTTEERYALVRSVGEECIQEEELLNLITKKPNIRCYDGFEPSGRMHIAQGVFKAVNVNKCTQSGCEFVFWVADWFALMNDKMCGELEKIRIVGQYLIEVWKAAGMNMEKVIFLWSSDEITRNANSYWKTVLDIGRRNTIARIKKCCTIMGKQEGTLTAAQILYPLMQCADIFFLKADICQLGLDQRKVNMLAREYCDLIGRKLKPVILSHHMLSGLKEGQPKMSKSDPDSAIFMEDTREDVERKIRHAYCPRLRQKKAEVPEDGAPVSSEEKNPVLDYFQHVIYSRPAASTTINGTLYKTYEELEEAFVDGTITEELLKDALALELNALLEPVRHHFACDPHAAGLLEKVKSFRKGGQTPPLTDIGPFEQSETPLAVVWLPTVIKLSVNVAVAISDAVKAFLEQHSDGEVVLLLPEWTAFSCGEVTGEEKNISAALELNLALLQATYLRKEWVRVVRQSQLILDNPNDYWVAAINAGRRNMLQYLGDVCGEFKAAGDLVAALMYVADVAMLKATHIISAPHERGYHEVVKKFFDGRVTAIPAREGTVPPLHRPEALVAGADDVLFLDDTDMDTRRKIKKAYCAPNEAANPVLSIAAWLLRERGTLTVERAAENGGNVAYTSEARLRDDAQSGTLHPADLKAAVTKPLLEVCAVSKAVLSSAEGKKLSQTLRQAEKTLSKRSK

[10] = target: T4, Tyrosyl-tRNA synthetase, putative (Trypanosoma cruzi (strain CL Brener)); assay: Trypanosoma cruzi tyrosyl tRNA synthetase (TcYRS) SOP; type: functional; details: 30 µM
[11] = target: Chromo domain-containing protein 1 (Saccharomyces cerevisiae (strain ATCC 204508 / S288c) (Baker's yeast)) (UniProt P32657); assay: ScCHD-1 Enzyme Inhibition Assay; type: functional; details: 30 µM; also: in the data most compounds retested in dose-response had high values
Sequence of Chromo domain-containing protein 1 (Saccharomyces cerevisiae (strain ATCC 204508 / S288c) (Baker's yeast)) (P32657 whole entry, the tested form may be a part): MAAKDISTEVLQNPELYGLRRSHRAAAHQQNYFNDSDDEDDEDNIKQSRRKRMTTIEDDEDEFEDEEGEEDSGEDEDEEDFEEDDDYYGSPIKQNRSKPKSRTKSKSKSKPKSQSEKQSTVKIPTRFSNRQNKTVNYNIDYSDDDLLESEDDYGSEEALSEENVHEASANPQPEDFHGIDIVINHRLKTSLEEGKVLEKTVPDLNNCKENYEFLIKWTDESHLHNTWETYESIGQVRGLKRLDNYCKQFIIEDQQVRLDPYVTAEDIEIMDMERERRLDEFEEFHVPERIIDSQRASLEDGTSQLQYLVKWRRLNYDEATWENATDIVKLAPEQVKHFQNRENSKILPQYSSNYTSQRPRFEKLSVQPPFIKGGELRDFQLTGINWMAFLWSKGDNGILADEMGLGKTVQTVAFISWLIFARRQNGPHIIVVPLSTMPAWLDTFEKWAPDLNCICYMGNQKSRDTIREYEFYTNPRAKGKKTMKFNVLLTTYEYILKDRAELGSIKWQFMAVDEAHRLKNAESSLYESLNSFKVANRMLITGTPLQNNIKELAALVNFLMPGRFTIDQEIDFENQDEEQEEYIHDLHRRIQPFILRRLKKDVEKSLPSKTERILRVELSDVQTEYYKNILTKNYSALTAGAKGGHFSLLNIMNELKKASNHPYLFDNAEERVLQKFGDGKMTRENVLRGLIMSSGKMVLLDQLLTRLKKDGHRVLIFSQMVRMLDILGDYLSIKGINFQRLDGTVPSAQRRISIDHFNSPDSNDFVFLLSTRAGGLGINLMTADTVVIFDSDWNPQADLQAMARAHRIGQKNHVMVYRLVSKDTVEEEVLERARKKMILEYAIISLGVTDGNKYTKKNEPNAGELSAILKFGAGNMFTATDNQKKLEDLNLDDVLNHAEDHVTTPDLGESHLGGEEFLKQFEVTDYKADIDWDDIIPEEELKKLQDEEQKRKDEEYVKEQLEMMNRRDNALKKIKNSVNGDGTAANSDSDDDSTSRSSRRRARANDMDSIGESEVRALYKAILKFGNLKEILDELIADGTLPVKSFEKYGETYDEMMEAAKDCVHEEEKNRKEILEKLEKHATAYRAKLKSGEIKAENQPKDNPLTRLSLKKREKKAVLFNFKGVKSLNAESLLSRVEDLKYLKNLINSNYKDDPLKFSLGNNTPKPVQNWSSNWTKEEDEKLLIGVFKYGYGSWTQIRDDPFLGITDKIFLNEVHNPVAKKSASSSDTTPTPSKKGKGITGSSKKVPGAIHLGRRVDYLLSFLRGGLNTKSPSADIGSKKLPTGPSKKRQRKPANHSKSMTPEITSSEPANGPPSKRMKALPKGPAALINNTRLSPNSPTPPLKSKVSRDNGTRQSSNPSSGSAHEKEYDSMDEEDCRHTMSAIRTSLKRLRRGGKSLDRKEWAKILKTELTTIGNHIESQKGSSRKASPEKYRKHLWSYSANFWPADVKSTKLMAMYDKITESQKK

Sequence of Sialic acid-binding Ig-like lectin 9 (Homo sapiens) (Q9Y336 whole entry): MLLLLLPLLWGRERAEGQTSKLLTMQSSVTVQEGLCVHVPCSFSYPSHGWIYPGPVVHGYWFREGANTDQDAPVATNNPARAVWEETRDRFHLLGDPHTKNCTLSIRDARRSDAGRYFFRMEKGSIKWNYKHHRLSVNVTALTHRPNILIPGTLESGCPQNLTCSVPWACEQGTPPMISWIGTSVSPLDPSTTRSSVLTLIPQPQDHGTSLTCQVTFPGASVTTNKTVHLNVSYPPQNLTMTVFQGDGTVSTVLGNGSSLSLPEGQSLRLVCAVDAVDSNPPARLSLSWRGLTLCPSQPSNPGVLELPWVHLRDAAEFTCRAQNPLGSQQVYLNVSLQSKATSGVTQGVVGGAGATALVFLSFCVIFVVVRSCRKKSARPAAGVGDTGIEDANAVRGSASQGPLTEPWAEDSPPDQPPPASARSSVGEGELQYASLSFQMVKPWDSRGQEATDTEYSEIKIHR
Sequence of Protein translocase subunit SecA (Escherichia coli (strain K12)) (P10408 whole entry): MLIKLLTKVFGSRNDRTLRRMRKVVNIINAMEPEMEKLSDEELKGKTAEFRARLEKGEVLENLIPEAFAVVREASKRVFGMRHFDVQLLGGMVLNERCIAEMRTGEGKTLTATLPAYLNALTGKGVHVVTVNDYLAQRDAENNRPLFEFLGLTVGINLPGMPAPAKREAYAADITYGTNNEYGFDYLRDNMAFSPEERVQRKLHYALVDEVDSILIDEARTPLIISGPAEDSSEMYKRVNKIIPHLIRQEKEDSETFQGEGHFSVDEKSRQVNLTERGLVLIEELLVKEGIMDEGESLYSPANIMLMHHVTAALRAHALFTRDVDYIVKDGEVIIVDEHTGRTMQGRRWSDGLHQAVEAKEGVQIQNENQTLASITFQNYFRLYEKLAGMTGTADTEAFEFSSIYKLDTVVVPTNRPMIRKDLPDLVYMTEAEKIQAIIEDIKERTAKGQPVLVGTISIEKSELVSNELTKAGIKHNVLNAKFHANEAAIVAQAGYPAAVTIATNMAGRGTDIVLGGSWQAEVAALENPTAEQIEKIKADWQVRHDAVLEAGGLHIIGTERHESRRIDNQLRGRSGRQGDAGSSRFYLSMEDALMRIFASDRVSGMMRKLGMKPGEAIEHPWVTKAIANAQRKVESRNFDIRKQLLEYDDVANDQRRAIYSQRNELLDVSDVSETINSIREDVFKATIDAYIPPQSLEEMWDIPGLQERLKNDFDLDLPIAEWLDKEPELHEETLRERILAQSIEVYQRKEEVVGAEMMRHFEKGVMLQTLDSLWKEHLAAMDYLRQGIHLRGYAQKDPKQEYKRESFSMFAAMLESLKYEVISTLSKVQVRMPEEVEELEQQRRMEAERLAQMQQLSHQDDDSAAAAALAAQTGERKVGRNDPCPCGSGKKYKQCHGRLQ

Row | SMILES | Percent Effect [1] [%] | Percent Effect [2] [%] | Percent Effect [3] [%] | Percent Effect [4] [%] | Percent Effect [5] [%] | Percent Effect [6] [%] | Percent Effect [7] [%] | Percent Effect [8] [%] | Percent Effect [9] [%] | Percent Effect [10] [%] | Percent Effect [11] [%]
1 | CS(=O)(=O)NC[C@]12COC[C@H]1CN(C(=O)C1CCCCC1)C2 | -1.23 | 0 | 2.98 | -0.175 | -1.47 | 14.3 | 17.7 | -0.518 | -20.5 | -25.6 | 3.02
2 | Cc1ccc(N2CC3(COCCN(Cc4cccnc4)C3)OCC2=O)s1 (stereo unspecified) | -6.13 | 2.6 | 20.6 | -4.32 | -2.27 | 0.645 | 4.18 | 21.4 | -2.12 | -3.85 | -1.59
3 | Cc1ccoc1C(=O)N1C[C@@H]2[C@@H](C1)OCC(=O)N2Cc1cccnc1 | -4.32 | -15.6 | -0.37 | 0.332 | -2.86 | 3.23 | 2.96 | 19.8 | -27.5 | -47.4 | 5.56
4 | CCOCCN1CCN(Cc2nc(C3CC3)no2)CC1CC (stereo unspecified) | -6.05 | 5.48 | 6.32 | 25.2 | 10.4 | 0.909 | 9.41 | 2.26 | 3.23 | 7.5 | -5.89
5 | CC(=O)N1CCCN(C(=O)NCc2cc[nH]n2)CC1 | -8.38 | 13.2 | -10.6 | 1.18 | 11.1 | 1.08 | 14.6 | 1 | 11.3 | 23.5 | -8.49
6 | Cn1cc(C2CCCN2CCCc2nc(-c3cccs3)no2)cn1 (stereo unspecified) | -0.777 | -32.4 | -4.52 | -1.6 | -3.87 | -6.41 | 7.03 | 18.4 | 4.43 | -6.17 | 0.396
7 | O=C(COCC1CC1)N1CCCC(n2cncn2)C1 (stereo unspecified) | 1.39 | 10.8 | -12 | -7.81 | -3.3 | -2.81 | 13 | 12.5 | 1.48 | 16.1 | -2.64
8 | O=C(c1cnco1)N1C[C@@H]2CC[C@H](Oc3cccc(F)c3)[C@@H]2C1 | -9.68 | 12.2 | 2.91 | 6.76 | 0.988 | -4.41 | 10.9 | 9.56 | 3.23 | 11.7 | -8.63
9 | CCn1c(CN(C)C)nnc1C1CCN(Cc2ccccc2)CC1 | -0.0485 | 10.4 | 2.85 | 13.5 | 5.61 | -6.9 | 11.7 | 12.4 | 7.53 | 21 | -8.57
10 | CC(C)N1CC(C(=O)NCCOc2ccc3c(c2)OCO3)CC1=O (stereo unspecified) | 0.716 | 21.1 | -0.48 | -5.15 | 3.64 | 2.16 | 12.1 | 4.59 | 8.37 | 23.5 | -9.09
11 | O=C(COc1cccc2c1CCC2=O)NCCOc1ccccc1 | -0.203 | 2.63 | -0.945 | -8.98 | -6.33 | 3.55 | 9.68 | 40.1 | -1.06 | 0 | -2.69
12 | CN(c1ccncn1)C1CC2(CCN(C(=O)CCc3cccs3)C2)C1 (stereo unspecified) | -3.27 | 1.35 | 6.25 | 8.01 | 5.34 | -1.16 | 1.87 | 39.7 | 5.38 | 6.49 | -4.42
13 | CN(C)C(=O)COC[C@]12COC[C@H]1CN(CC1CCC1)C2 | 1.38 | 2.7 | -10.5 | 19.2 | 4.79 | 6.7 | 7.12 | 8.3 | 2.15 | 3.7 | -9.34
14 | Cn1nccc1C(=O)N1CCOC(Cc2cccnc2)C1 (stereo unspecified) | -5.75 | 10.7 | -3.23 | 4.56 | 5.91 | -3.03 | -4.85 | 7.36 | 6.38 | 16.7 | -7.31
15 | CCn1c(C2CCCN(Cc3nccn3CCOC)C2)nn(C)c1=O (stereo unspecified) | -0.824 | 8.11 | -5.71 | 28.2 | 3.03 | 32.5 | 3.69 | -44.6 | 9.68 | 18.5 | -6.18
16 | CC(=O)N1CCC(C(=O)c2cc(C)cnc2N)CC1 | -3.36 | 10.7 | 3.67 | 3.51 | 3.15 | 3.03 | 7.67 | 17.4 | 4.25 | 11.5 | -4.18
